# Laboratory results: the supplement of paper PMC10720658
# ± gives the standard deviation of the averaged measurements.
# Tested on: AEK1 (Tb927.3.2440)
# Test: percent reduction in TR-FRET probe signal relative to DMSO control; higher = stronger displacement of ATP-site probe (binding)
# Settings: 1 µM; incubation time 1 h
row,SMILES,percent reduction in TR-FRET probe signal
1,Cn1cnc(-c2cc3nccc(Oc4ccc(NC(=S)NC(=O)Cc5ccccc5)cc4F)c3s2)c1,10.3 ± 8.6%
2,CCOc1cc(C(=O)N2CCC(N3CCN(C)CC3)CC2)ccc1Nc1ncc2c(n1)N(C1CCCC1)c1ccccc1C(=O)N2C,-3.15 ± 9.5%
3,CNc1nc(Nc2cn(C(C)(C)C#N)nc2C)ncc1C(F)(F)F,-10.7 ± 11%
4,COc1cc2nccc(Oc3ccc(NC(=O)C4(C(=O)Nc5ccc(F)cc5)CC4)cc3)c2cc1OC,-3.97 ± 6.1%
5,Oc1ccc(-c2nc(-c3ccc(F)cc3)c(-c3ccncc3)[nH]2)cc1,-5.77 ± 4%
6,Cc1cc2c(F)c(Oc3ncnn4cc(OC[C@@H](C)O)c(C)c34)ccc2[nH]1,20.2 ± 15%
